Results as given in PubChem BioAssay (Tox21).
Inconclusive results are not listed. Activity calls are given as the source filed them. The call rests on the fitted dose curve; in most records, active means well fitted inhibition curve with a large enough effect in the signal ratio in the repeat runs (not every such curve was filed as active); inconclusive means weak or mixed curves, or effect the other way; inactive means no such curve, though single readings can be large or run the other way; the % refers to the signal ratio.

target: Vitamin D3 receptor (Homo sapiens) (UniProt P11473); assay: qHTS assay to identify small molecule antagonists of the vitamin D receptor (VDR) signaling pathway (AID 743223); details: VDR-UAS-bla HEK293T, beta-lactamase FRET ratio, 16 h; series mostly up to 61 µM
Sequence (P11473 whole entry, looked up): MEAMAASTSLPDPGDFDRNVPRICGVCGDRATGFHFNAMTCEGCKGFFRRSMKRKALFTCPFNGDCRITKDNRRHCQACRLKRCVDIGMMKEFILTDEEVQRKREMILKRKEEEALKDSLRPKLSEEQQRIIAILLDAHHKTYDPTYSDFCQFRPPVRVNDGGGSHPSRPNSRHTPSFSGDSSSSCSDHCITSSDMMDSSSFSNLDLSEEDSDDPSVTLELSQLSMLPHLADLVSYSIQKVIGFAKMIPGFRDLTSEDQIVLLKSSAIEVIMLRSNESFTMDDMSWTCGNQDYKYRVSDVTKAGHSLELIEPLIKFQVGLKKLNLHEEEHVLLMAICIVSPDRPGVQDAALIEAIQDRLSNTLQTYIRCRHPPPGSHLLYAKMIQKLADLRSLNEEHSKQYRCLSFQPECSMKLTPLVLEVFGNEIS
Procedure, shortened: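 Reporter line VDR-bla; stimulus 1alpha,25-(OH)2 vitamin D3, 3 nM final; compound co-addition, 16 h 37C/5% CO2; LiveBLAzer B/G substrate 2 h RT; fluorescence intensity.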

For `c1ccccc1`, which outcome is on record?
The outcome was “inactive”.

For `CCCCCN(CCCOC)C(=O)C(CCC(=O)O)NC(=O)c1ccc(Cl)c(Cl)c1` (stereo not given), which outcome is on record?
Its outcome is “inactive”.

With `O=C(CN1CCN(Cc2ccc3c(c2)OCO3)CC1)N1c2ccccc2Sc2ccccc21` as the compound, how does the outcome read?
Its outcome is “inactive”.

Which outcome does the source give for `CC(CC(=O)O)CC(C)(C)C` (stereo not given) here?
Its outcome is “inactive”.

`c1ccc(CNc2ncnc3nc[nH]c23)cc1` was tested. Which outcome did it give?
The outcome was “inactive”.

With `CC(=O)OC(C)(C)Cc1ccccc1` as the compound, how does the outcome read?
The outcome was “inactive”.

Which outcome does the source give for `C=CCOc1cc(Cl)ccc1C(=O)NCCN(CC)CC` here?
The outcome was “inactive”.

With `Cc1nc2n(c(=O)c1CCN1CCC(C(=O)c3ccc(F)cc3)CC1)CCS2` as the compound, how does the outcome read?
Its outcome is “inactive”.

`CC(C)C(=O)Nc1cccc(C(F)(F)F)c1` was tested. Which outcome did it give?
The outcome was “inactive”.

Which outcome does the source give for `Cc1cccc(NC(=S)N(C)C)c1` here?
Its outcome is “inactive”.

Which outcome does the source give for `CC(C)COC(=O)/C=C/c1ccccc1` here?
Its outcome is “inactive”.

For `Nc1ccc(C(=O)OCC(O)CO)cc1` (stereo not given), which outcome is on record?
Its outcome is “inactive”.

Which outcome does the source give for `O=S(=O)(O)c1cc(O)ccc1O` here?
Its outcome is “inactive”.

`O=C(O)c1ccc(OCCN2CCCCC2)cc1` was tested. Which outcome did it give?
Its outcome is “inactive”.

With `O=C(O)/C=C/c1ccccc1` as the compound, how does the outcome read?
The outcome was “inactive”.

With `CCCCCCCCCCCCCCCCCCN(C)C` as the compound, how does the outcome read?
Its outcome is “inactive”.

Which outcome does the source give for `Cc1ccc(C(=O)C(=O)O)cc1C` here?
The outcome was “inactive”.

`CNC(=O)C(c1ccccc1)c1ccccc1` was tested. Which outcome did it give?
Its outcome is “inactive”.

`CCCCC(CC)CNC(=O)CC(C)OC(=O)CCC(=O)O` (stereo not given) was tested. Which outcome did it give?
Its outcome is “inactive”.

For `CC(=O)OC[C@H]1O[C@@H](OC(C)=O)[C@H](OC(C)=O)[C@@H]1OC(C)=O`, which outcome is on record?
The outcome was “inactive”.

With `N#CCCOCCOCCC#N` as the compound, how does the outcome read?
The outcome was “inactive”.

How did the outcome turn out when `CC(C)CCC(=O)CCC(C)C` was run?
The outcome was “inactive”.

`Nc1nc(=O)n([C@@H]2O[C@H](CO)[C@@H](O)[C@@H]2F)cc1I` was tested. Which outcome did it give?
Its outcome is “inactive”.

How did the outcome turn out when `CCOC(=O)C(=O)c1csc(NC=O)n1` was run?
Its outcome is “inactive”.

`CC(C)=CC(C)(C)C` was tested. Which outcome did it give?
The outcome was “inactive”.
